# Unmarked numbers belong to inactive results. Results filed as inconclusive are left out. A call without a number means that no potency is given here. The source made the active and inactive calls. Unless noted, the call rests on the fitted dose curve.
# Columns and labels:
# [1] = Nuclear factor erythroid 2-related factor 2/antioxidant responsive element (Nrf2/ARE) small molecule agonists: qHTS cell viability counter screen in human keratinocytes (AID 1919968; active means well fitted curve in the direction sought with a large enough effect in the repeat runs; an effect the other way counts as inactive or inconclusive; further: nearly all actives have a fitted effect of over 55% in size)
# In short: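 Stably transfected HaCaT (KeratinoSens), 1,500/well. Test agents in DMSO were applied for 23 h, 37 C/5% CO2. CellTiter-Fluor was incubated 1 h before the fluorescence read.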
# [2] = Nuclear factor erythroid 2-related factor 2/antioxidant responsive element (Nrf2/ARE) small molecule agonists: luciferase reporter gene qHTS assay in human keratinocytes (AID 1919969); further: nearly all actives have a fitted effect of over 35% in size
# [3] = biological target: Gonadotropin-releasing hormone receptor (Homo sapiens) (UniProt P30968); assay: Human gonadotropin-releasing hormone receptor (GnRHR) small molecule agonists, calcium flux assay in GnRHR-HEK293 cells (AID 1920063); further: nearly all actives have a fitted effect of over 35% in size
# In short: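 Stable human GnRHR HEK293 line. 18 h plating, then calcium dye for 1 h at 37 C. Agonist-mode compound addition from DMSO stocks; fluorescence monitored 3 min.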
# [4] = biological target: KiSS-1 receptor (Homo sapiens) (UniProt Q969F8); assay: Human kisspeptin (KISS1R) small molecule agonists, calcium flux assay in KISS1R-HEK293 cells (AID 1920064; active means well fitted curve in the direction sought with a large enough effect in the repeat runs; an effect the other way counts as inactive or inconclusive)
# In short: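 After overnight (18 h) culture at 37 C/5% CO2, human KISS1R-HEK293 cells received calcium dye for 1 h, then test compound; emission at 540 nm (excitation 480 nm) was tracked for 3 min.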
# [5] = G protein-coupled receptor (GPCR) small molecule agonists, calcium flux assay: HEK293 wild type cell line counter screen (AID 1920065)
# In short: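 Following 18 h incubation at 37 C/5% CO2, plates got calcium dye for 1 h; compounds, ATP or DMSO were then pinned in and fluorescence followed kinetically (480/540 nm).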
# [6] = p53 small molecule agonists, cell-based qHTS assay with human liver microsomes (AID 1963577);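 further: p53 response element beta-lactamase reporter cells with liver microsomes plus NADPH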
# In short: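 HLM-supplemented p53RE-bla reporter assay: 16 h compound exposure at 37 C, microsomes and NADPH each 0.5 mg/mL final, read by fluorescence intensity.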
# [7] = p53 small molecule agonists, cell-based qHTS assay with rat liver microsomes (AID 1963578)
# In short: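 Quantitative HTS of the Tox21 10K library: p53RE-bla cells, rat liver microsomes plus NADPH at 0.5 mg/mL final each, 16 h at 37 C, beta-lactamase fluorescence detection.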
# [8] = p53 small molecule agonists, cell-based qHTS assay with human liver microsomes: qHTS cell viability counter screen (AID 1963579); further: nearly all actives have a fitted effect of over 45% in size
# In short: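 Viability of p53RE-bla cells is measured as CellTiter-Glo luminescence following a 16 h, 37 C incubation with compound, liver microsomes from human donors and NADPH.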
# [9] = p53 small molecule agonists, cell-based qHTS assay with rat liver microsomes: qHTS cell viability counter screen (AID 1963580); further: nearly all actives have a fitted effect of over 45% in size
# In short: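 Rat liver microsome (0.5 mg/mL final) and NADPH (0.5 mg/mL final) co-incubation with compounds for 16 h at 37 C on HCT-116 p53RE-bla cells; cytotoxicity taken from intracellular ATP luminescence.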
# [10] = p53 small molecule agonists, cell-based qHTS assay: qHTS cell viability counter screen (AID 1963581); further: nearly all actives have a fitted effect of over 45% in size
# In short: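 qHTS counter screen: 16 h compound exposure at 37 C of p53RE-bla HCT-116 cells (4,000 per well, seeded 5 h prior), cell viability by ATP luminescence.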
# [11] = p53 small molecule agonists, cell-based qHTS assay (AID 1963582; active means well fitted activation curve with a large enough effect in the signal ratio in the repeat runs, not every such curve was filed as active; the % refers to the signal ratio; further: potency means the concentration at half of the fitted maximal effect)
# In short: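 Measured: fluorescence from cleaved LiveBLAzer substrate. System: p53RE-bla cells, 16 h compound treatment at 37 C, 2 h substrate step at room temperature.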
# [12] = biological target: Muscarinic acetylcholine receptor M1 (Homo sapiens) (UniProt P11229); assay: Cholinergic receptor muscarinic 1 (CHRM1) small molecule antagonists, cell-based qHTS assay (AID 1963588); further: nearly all actives have a fitted effect of over 40% in size
# In short: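 Compounds were tested at 15 concentrations in three independent runs. Dye-loaded CHRM1-CHO cells were exposed 5 min at room temperature before stimulation by acetylcholine added at 50nM. Intracellular calcium was read kinetically on FDSS for 3 min.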
# [13] = biological target: Muscarinic acetylcholine receptor M1 (Homo sapiens) (UniProt P11229); assay: Cholinergic receptor muscarinic 1 (CHRM1) small molecule agonists, cell-based qHTS assay (AID 1963589); further: nearly all actives have a fitted effect of over 35% in size
# In short: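 Kinetic fluorescence (1 s intervals) of calcium-sensitive dye in human M1 CHO cells after compound addition; cells pre-incubated 18 h at 37 C/5% CO2 and dye-loaded 1 h.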
# [14] = cAMP Responsive Elements (CRE) small molecule agonists, cell-based qHTS assay (AID 1963590)
# In short: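 Test agents in DMSO were incubated 3 h at 37 C/5% CO2 with CRE-bla HEK 293T cells seeded 18 h earlier; LiveBLAzer B/G FRET substrate was added and read after 2 h at room temperature.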
# [15] = cAMP Responsive Elements (CRE) small molecule antagonists, cell-based qHTS assay (AID 1963591; active means well fitted inhibition curve with a large enough effect in the signal ratio in the repeat runs, not every such curve was filed as active; the % refers to the signal ratio)
# In short: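 Reporter line CRE-bla HEK 293T in dialyzed-FBS DMEM; cells preincubated 18 h, treated 3 h with compound plus NKH477 (0.25 uM final); LiveBLAzer FRET, 2 h RT.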
# [16] = biological target: Beta-2 adrenergic receptor (Homo sapiens) (UniProt P07550); assay: Adrenergic beta2 receptor (ADRB2) small molecule antagonists, cell-based qHTS assay (AID 1963592); further: series mostly up to about 92 µM; nearly all actives have a fitted effect of over 50% in size
# In short: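 Assay format: CHO-ADRB2 cells, 18-20hr seeding at 37C/5% CO2, then compound plus 1nM isoproterenol agonist mix for 0.5hr RT. Homogeneous time-resolved fluorescence cAMP detection after 1hr, expressed as 665/615 nm ratio.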
# [17] = biological target: D(2) dopamine receptor (Homo sapiens) (UniProt P14416); assay: Dopamine D2 receptor (DRD2) small molecule agonists, cell-based qHTS assay (AID 1963594); further: nearly all actives have a fitted effect of over 35% in size
# In short: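 cAMP accumulation in DRD2-HEK293 cells measured by HTRF after 1 h detection; compounds added 10 min before NKH477 (200nM […]) forskolin-analogue stimulation, 30 min at room temperature, with Ro20-1724 present at 0.1 mM final.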
# [18] = biological target: D(2) dopamine receptor (Homo sapiens) (UniProt P14416); assay: Dopamine D2 receptor (DRD2) small molecule antagonists, cell-based qHTS assay (AID 1963595; active means well fitted inhibition curve with a large enough effect in the signal ratio in the repeat runs, with a control signal flat; the % refers to the signal ratio)
# In short: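 Antagonism was scored as restored cAMP in HEK293-DRD2 cells. These cells were stimulated with 200 nM NKH477 and 12 nM quinpirole for 30 min at room temperature, in the presence of 0.1 mM Ro20-1724.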
# [19] = biological target: Beta-2 adrenergic receptor (Homo sapiens) (UniProt P07550); assay: Adrenergic beta2 receptor (ADRB2) small molecule agonists, cell-based qHTS assay (AID 1963593);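 further: CHO cells stably overexpressing human ADRB2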
# In short: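 CHO cells stably over-expressing ADRB2 were plated overnight at 37C, then dosed with compounds plus a stimulation mix containing 100uM IBMX and 25uM Ro-20-1724 for 0.5hr at room temperature. cAMP was measured by HTRF competition, 1hr.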
# Sequence of Muscarinic acetylcholine receptor M1 (Homo sapiens) (P11229 whole entry, looked up): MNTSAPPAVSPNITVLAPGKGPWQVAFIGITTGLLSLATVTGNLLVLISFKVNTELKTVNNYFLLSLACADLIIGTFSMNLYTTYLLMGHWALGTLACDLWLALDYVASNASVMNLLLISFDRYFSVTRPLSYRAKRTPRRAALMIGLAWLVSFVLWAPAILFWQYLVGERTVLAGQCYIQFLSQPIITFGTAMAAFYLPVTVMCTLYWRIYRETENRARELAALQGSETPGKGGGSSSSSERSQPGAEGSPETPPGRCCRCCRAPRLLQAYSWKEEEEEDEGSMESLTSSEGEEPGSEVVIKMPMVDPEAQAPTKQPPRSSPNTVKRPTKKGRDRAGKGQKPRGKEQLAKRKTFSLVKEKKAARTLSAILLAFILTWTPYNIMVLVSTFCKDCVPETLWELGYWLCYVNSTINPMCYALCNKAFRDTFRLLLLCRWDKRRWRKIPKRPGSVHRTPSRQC
# Sequence of D(2) dopamine receptor (Homo sapiens) (P14416 whole entry, looked up): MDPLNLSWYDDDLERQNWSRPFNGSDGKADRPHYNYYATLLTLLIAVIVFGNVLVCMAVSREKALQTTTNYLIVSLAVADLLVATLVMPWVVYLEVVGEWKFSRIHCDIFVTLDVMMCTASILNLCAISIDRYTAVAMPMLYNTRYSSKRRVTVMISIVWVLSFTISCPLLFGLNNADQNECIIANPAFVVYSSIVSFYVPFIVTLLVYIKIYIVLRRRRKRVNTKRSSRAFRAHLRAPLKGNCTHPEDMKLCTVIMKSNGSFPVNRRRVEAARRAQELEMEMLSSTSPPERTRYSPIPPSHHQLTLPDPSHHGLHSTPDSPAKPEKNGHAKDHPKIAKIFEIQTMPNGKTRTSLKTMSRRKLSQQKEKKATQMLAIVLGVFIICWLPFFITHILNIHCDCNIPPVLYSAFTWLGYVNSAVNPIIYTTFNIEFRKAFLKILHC
# Sequence of Gonadotropin-releasing hormone receptor (Homo sapiens) (P30968 whole entry, looked up): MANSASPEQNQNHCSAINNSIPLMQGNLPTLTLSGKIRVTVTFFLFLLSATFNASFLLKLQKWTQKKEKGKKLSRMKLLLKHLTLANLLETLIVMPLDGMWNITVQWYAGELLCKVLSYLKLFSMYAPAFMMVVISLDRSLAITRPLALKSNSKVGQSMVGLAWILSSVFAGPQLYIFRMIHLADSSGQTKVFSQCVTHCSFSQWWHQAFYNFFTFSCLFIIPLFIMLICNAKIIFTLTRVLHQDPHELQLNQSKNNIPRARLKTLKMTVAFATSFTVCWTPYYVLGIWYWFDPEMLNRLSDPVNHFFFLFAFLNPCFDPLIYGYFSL
# Sequence of Beta-2 adrenergic receptor (Homo sapiens) (P07550 whole entry, looked up): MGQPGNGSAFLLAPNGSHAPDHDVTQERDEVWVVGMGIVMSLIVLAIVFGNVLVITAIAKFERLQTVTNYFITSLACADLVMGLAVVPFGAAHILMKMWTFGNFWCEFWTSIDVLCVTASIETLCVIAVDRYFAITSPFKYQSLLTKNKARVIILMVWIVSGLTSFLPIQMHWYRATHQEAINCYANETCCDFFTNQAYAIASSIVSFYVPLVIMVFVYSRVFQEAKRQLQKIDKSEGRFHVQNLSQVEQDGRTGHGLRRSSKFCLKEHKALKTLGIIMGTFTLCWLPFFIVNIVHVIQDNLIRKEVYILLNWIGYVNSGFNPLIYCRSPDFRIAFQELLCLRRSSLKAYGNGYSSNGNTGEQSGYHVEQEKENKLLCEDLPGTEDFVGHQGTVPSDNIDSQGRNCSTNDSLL
# Sequence of KiSS-1 receptor (Homo sapiens) (Q969F8 whole entry, looked up): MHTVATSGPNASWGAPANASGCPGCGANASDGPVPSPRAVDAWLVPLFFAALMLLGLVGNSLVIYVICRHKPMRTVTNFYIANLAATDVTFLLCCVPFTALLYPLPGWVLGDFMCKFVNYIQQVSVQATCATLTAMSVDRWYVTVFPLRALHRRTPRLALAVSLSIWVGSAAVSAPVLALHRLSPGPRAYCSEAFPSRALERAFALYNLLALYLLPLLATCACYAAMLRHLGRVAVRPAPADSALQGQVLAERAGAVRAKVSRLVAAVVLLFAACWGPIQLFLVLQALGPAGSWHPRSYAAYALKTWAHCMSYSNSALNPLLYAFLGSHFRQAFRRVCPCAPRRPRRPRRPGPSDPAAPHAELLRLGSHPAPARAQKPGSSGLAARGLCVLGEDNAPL
smiles,measurement,setting,value
CCCCCCCCCCCCCCCCCO,"activity change, negative = cytotoxicity",[1],0.787% [at 19 µM]
same,"activity, positive = activation",[2],-1.74% [at 19 µM]
same,activity change,[3],"4.53% [at 11.8 µM, stronger effect = higher value]"
same,activation,[4],3.41% [at 15.8 µM]
same,activation,[5],-0.253% [at 11.8 µM]
same,activation,[6],4.84% [at 13.5 µM]
same,activation,[7],1.18% [at 13.6 µM]
same,"activity change, negative = cytotoxicity",[8],-0.024% [at 13.5 µM]
same,"activity change, negative = cytotoxicity",[9],-2.14% [at 13.5 µM]
same,"activity change, negative = cytotoxicity",[10],17.8% [at 13.5 µM]
same,activation,[11],-2.02% [at 13.5 µM]
same,"activity, negative = inhibition",[12],-16.4% [at 12.6 µM]
same,activation,[13],-0.0126% [at 15.8 µM]
same,activation,[14],-0.514% [at 19 µM]
same,"activity change, negative = inhibition",[15],0.936% [at 18.9 µM]
same,"activity change, negative = inhibition",[16],-1.56% [at 19 µM]
same,activation,[17],0.198% [at 19 µM]
same,"activity change, negative = inhibition",[18],6.26% [at 18.9 µM]
O=Cc1c(Cl)cccc1Cl,Potency,[1],inactive
same,Potency,[2],inactive
same,Potency,[3],inactive
same,outcome,[4],inactive
same,outcome,[5],inactive
same,Potency,[6],inactive
same,Potency,[7],inactive
same,Potency,[8],inactive
same,Potency,[9],inactive
same,Potency,[10],inactive
same,Potency,[11],inactive
same,Potency,[12],inactive
same,Potency,[13],inactive
same,Potency,[14],inactive
same,Potency,[15],inactive
same,Potency,[16],inactive
same,Potency,[17],inactive
same,Potency,[18],inactive
CC(=O)c1c(C)cc(C(C)(C)C)cc1C,Potency,[1],inactive
same,Potency,[2],inactive
same,Potency,[3],inactive
same,outcome,[4],inactive
same,outcome,[5],inactive
same,Potency,[6],inactive
same,Potency,[7],inactive
same,Potency,[8],inactive
same,Potency,[9],inactive
same,Potency,[10],inactive
same,Potency,[11],inactive
same,Potency,[12],inactive
same,Potency,[13],inactive
same,Potency,[14],inactive
same,Potency,[15],inactive
same,Potency,[16],inactive
same,Potency,[19],inactive
same,Potency,[17],inactive
same,Potency,[18],inactive
Cc1ccsc1C(=CCCN1CCC[C@@H](C(=O)O)C1)c1sccc1C,Potency,[1],inactive
same,Potency,[2],inactive
same,Potency,[3],inactive
same,outcome,[4],inactive
same,outcome,[5],inactive
same,Potency,[6],inactive
same,Potency,[7],inactive
same,Potency,[8],inactive
same,Potency,[9],inactive
same,Potency,[10],inactive
same,Potency,[11],500 nM (active)
same,Potency,[12],inactive
same,Potency,[13],inactive
same,Potency,[16],inactive
same,Potency,[19],inactive
same,Potency,[17],inactive
same,Potency,[18],inactive
CCC1CO1 (centres undefined),Potency,[1],inactive
same,Potency,[2],inactive
same,Potency,[3],inactive
same,outcome,[4],inactive
same,outcome,[5],inactive
same,Potency,[6],inactive
same,Potency,[7],inactive
same,Potency,[8],inactive
same,Potency,[9],inactive
same,Potency,[10],inactive
same,Potency,[11],inactive
same,Potency,[12],inactive
same,Potency,[13],inactive
same,Potency,[14],inactive
same,Potency,[16],inactive
same,Potency,[17],inactive
same,Potency,[18],inactive
CCCCC(CC)(CO)CO,Potency,[1],inactive
same,Potency,[2],inactive
same,Potency,[3],inactive
same,outcome,[4],inactive
same,outcome,[5],inactive
same,Potency,[6],inactive
same,Potency,[7],inactive
same,Potency,[8],inactive
same,Potency,[9],inactive
same,Potency,[10],inactive
same,Potency,[11],inactive
same,Potency,[12],inactive
same,Potency,[13],inactive
same,Potency,[14],inactive
same,Potency,[15],inactive
same,Potency,[16],inactive
same,Potency,[18],inactive
Cc1occc1C(=O)Nc1ccc(C(=O)N2CCC(F)(F)/C(=C\C(=O)N3CCC(N4CCCCC4)CC3)c3ccccc32)cc1,Potency,[1],inactive
same,Potency,[2],inactive
same,Potency,[3],inactive
same,outcome,[4],inactive
same,outcome,[5],inactive
same,Potency,[6],inactive
same,Potency,[7],inactive
same,Potency,[8],inactive
same,Potency,[9],inactive
same,Potency,[10],inactive
same,Potency,[11],inactive
same,Potency,[13],inactive
same,Potency,[14],inactive
same,Potency,[15],inactive
same,Potency,[16],inactive
same,Potency,[19],inactive
same,Potency,[17],inactive
same,Potency,[18],inactive

# — PubChem BioAssay (Tox21)
